This is a sample that favours compounds with a hit; in the whole collection about 10% have one here.
GLS inhibitor – qHTS for Inhibitors of Glutaminase (GLS) | Glutaminase kidney isoform, mitochondrial (Homo sapiens), O94925 | GLS enzymatic activity, qHTS titration | Potency, µM (doses to about 45.5 µM), inactives show at the highest dose activity change, negative = inhibition, hits mostly inhibitors | 0.21% of 410,000 active | AID 624170, 2012; also: % is scaled to controls: 0 for no effect and ±100 for the full control effect
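Coupled fluorescence readout: glutamate oxidase/HRP/Amplex Red detect glutamate formed by hKGA from L-glutamine (1 mM solution added). Buffer 45 mM KH2PO4 pH 8.2, 0.02% Tween-20; reads at t0 and 30 min RT.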
G9a inh – qHTS Assay for Inhibitors of Histone Lysine Methyltransferase G9a; G9a H3K9 monomethylation, AlphaScreen, 2 h; Potency, µM (top dose mostly 102 µM), for the others: at the top dose activity, negative = inhibition, usual class: inhibitors; 8.8% of 350,000 active; Histone-lysine N-methyltransferase EHMT2 (Homo sapiens), Q96KQ7; AID 504332, 2011; also: % is scaled to controls: 0 for no effect and ±100 for the full control effect; nearly all actives have a fitted effect of over 75% in size
Target sequence (Q96KQ7 913-1193 limits assumed): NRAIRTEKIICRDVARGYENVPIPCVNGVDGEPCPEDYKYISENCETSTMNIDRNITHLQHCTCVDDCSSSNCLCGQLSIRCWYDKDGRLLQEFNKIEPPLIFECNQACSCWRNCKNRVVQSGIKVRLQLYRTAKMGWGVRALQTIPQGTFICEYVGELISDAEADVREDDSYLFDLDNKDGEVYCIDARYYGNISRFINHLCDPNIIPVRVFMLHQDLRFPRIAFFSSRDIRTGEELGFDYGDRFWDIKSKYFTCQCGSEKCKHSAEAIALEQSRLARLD
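Quantitative HTS format: methyltransferase activity on a biotin-tagged H3K9 peptide is measured by AlphaScreen, using a rabbit anti-monomethyl-H3K9 antibody with streptavidin donor and anti-IgG acceptor beads. Final levels are 20 nM enzyme, 500 nM peptide, 20 uM SAM; 2 h RT.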
HP1b chromo inh – HTS for Inhibitors of HP1-beta Chromodomain Interactions with Methylated Histone Tails. 0.56% of 390,000 active. AlphaScreen HP1-beta / biotin-H3K9me3 peptide binding. Chromobox protein homolog 1 (Homo sapiens), P83916. Potency, µM (series often up to 114 µM), for the others: at the top dose activity change, negative = inhibition, actives largely listed as inhibitors; also: nearly all actives have a fitted effect of over 70% in size
Target sequence (P83916 whole entry, looked up): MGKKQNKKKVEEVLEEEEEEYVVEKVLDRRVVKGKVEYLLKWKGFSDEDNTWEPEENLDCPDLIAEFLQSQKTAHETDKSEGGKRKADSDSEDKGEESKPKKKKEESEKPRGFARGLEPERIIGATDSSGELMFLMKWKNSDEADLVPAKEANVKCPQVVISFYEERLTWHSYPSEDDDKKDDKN
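HP1-beta protein (50 nM final) preincubated 30 min at room temperature with biotinylated H3(1-18)K9me3 peptide (50 nM) in PBS pH 7.4, 0.01% Tween-20, then compound added for 30 min. AlphaScreen streptavidin donor/nickel chelate acceptor beads (10 ug/mL final), 30 min dark, luminescence read.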
JMJD2A Tudor – qHTS Assay for Inhibitors of JMJD2A-Tudor Domain. Lysine-specific demethylase 4A (Homo sapiens), O75164. AlphaScreen JMJD2A-Tudor / H3K4me3 peptide binding. Potency, µM (doses to about 114 µM), without a hit: top-dose activity change, negative = inhibition, most hits filed as inhibitors. 4.4% of 390,000 active. AID 504339, 2011; also: % is scaled to controls: 0 for no effect and ±100 for the full control effect; nearly all actives have a fitted effect of over 50% in size
L3MBTL1 inh – qHTS Assay for the Inhibitors of L3MBTL1. Lethal(3)malignant brain tumor-like protein 1 (Homo sapiens), Q9Y468. AlphaScreen L3MBTL1–H3K9me1 peptide binding. Potency, µM (top dose mostly 57.1 µM), for inactives: at the top dose activity, negative = inhibition, usual class: inhibitors. 0.66% of 230,000 active; also: % is scaled to controls: 0 for no effect and ±100 for the full control effect; nearly all actives have a fitted effect of over 60% in size
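AlphaScreen assay: L3MBTL1 (50 nM final) was preincubated 30 min at room temperature with biotinylated H3(1-15)K9me1 peptide (75 nM final), then 30 min with library compounds; streptavidin donor and nickel chelate acceptor beads (10 ug/mL final) added, 30 min dark.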
BAZ2B block – qHTS Assay for Inhibitors of BAZ2B. Potency, µM (top dose mostly 114 µM), inactives show at the highest dose activity change, negative = inhibition, usual class: inhibitors. AlphaScreen BAZ2B-H3K14Ac peptide displacement. 4.4% of 360,000 active. Bromodomain adjacent to zinc finger domain protein 2B (Homo sapiens), Q9UIF8; also: % is scaled to controls: 0 for no effect and ±100 for the full control effect; nearly all actives have a fitted effect of over 60% in size
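Complex of BAZ2B and biotin-H3K14Ac (50 nM apiece) forms over 30 min at RT, then faces library compounds up to 110 uM for another 30 min; AlphaScreen beads added, 20 min dark incubation, luminescence read.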
* = called active by the depositor; u = inconclusive; x = no result given; [ ] = remark or other dose. Calls follow the shape of the dose curve; as a rule, active = well fitted curve in the direction sought with a large enough effect; inconclusive = small, poorly fitted or top-dose-only effect, or another doubt; inactive = no such curve, though single readings can be large; an effect the other way counts as inactive or inconclusive. Potency is read from the fitted curve at half-maximal effect.

SMILES	GLS inhibitor	G9a inh	HP1b chromo inh	JMJD2A Tudor	L3MBTL1 inh	BAZ2B block
O=C(Nc1nc(=O)c2ccccc2s1)c1ccc(Cl)cc1	-2%	4µM*	27%	-17%[11.4 µM]	-2%	-19%
N#CN1CCC(NC(=O)c2ccc(C(F)(F)F)cc2)CC1	x	x	x	-12%	x	x
C#CCOCCOCCOCCNc1nc(N2CCN(C(=O)[C@H](CCC(=O)O)n3cc([C@@H](N)[C@H](C)CC)nn3)CC2)nc(N2CCN(C(=O)[C@H](CCC(=O)O)n3cc([C@@H](N)CC(N)=O)nn3)CC2)n1	-1%	x	20%	56µM*	-18%	x
COc1ccc2c(C(=O)NCCCCO)c(-c3ccc(S(C)(=O)=O)cc3)sc2c1	3%	x	54%	-11%	6%	x
COc1ccc(-c2ccc(N(C)C)cc2)cc1C1C2C=CCCC2(C)C(=O)N1Cc1ccccc1 (stereo not given)	x	x	u	8.9µM*	x	x
O=C(C1=C(O)/C(=C/c2ccc(O)cc2)CCC1)C(F)(F)F	1%	10µM*	25%	-30%	-1%	-33%
O=C(c1ccccc1)c1ccc(OCC(O)CN2CCCCC2)cc1 (stereo not given)	-5%	11%[59 µM]	32%	4%	-3%	13%
COc1cc(CNCc2cccs2)ccc1OCc1cccs1	10%	-3%[59 µM]	17%	-10%	4%	11%
Cc1sc2nc(SCC(=O)NCCO)n(C)c(=O)c2c1C	-5%	-5%[59 µM]	31%	-4%	x	5%
COc1ccc2nc(-c3cccc(F)c3)sc2c1	x	x	x	14%	x	x
CC(=O)O[C@@]12CO[C@@H]1C[C@H](O)[C@@]1(C)C(=O)[C@H](O)C3=C(C)[C@@H](OC(=O)C(O)[C@@H](NC(=O)OC(C)(C)C)c4ccccc4)C[C@@](O)([C@@H](OC(=O)c4ccccc4)[C@H]21)C3(C)C (stereo not given in full)	11%	0%[12.7 µM]	x	x	x	x
O=C(O)CCCN=CC1=C(O)CNC1=O	3%	u	-16%	22µM*	-1%	-18%
COc1ccc(CN2CCC(Cc3ccccc3)CC2)cc1OC	6%	50µM*	u	20µM*	-5%	u
CC[n+]1c(/C=C(/C)SC)sc2ccccc21	-15%	45µM*	42%	-15%	14%	u
Cc1ccccc1Cn1c(CN2CCN(c3cc(Cl)ccc3C)CC2)nc2c1c(=O)[nH]c(=O)n2C	-17%	-3%[59 µM]	23%	-2%	x	-14%
Nc1c(C(=O)N2CCCCC2)sc(=S)n1-c1ccccc1	-8%	u	14µM*	50µM*	-6%	u
Cc1ccc(C)c(OCC(=O)Nc2nonc2NC(=O)COc2cc(C)ccc2C)c1	-2%	16µM*	33%	-23%	x	u
CC1CCCN(CCOCCOc2ccc(Cl)cc2Br)C1 (stereo not given)	2%	u	u	2µM*	-4%	u
O=C(Nc1ccc(N2CCOCC2)c(Cl)c1)c1cccc(-n2cnnc2)c1	2%	21%	17%	-11%	x	-5%
CC(C)N1CCc2c(sc(NC(=O)c3ccc4ccccc4c3)c2C(N)=O)C1	9%	22%	47%	22%	x	-13%
CCN(CC)CCn1c(NCc2cc(OC)ccc2OC)nc2ccccc21	79%	u	5%	50µM*	-16%	-33%
CC(CC(=O)O)Nc1ccccc1O (stereo not given)	-15%	2µM*	-11%	0.1µM*	-5%	45µM*
CN(C)Cc1ccccc1Sc1ccc2c(c1)CCCC2	0%	x	u	0.63µM*	x	x
COC(=O)c1ccc(NC(=O)CCS(=O)(=O)c2ccc(C)cc2)cc1	-1%	14%	26%	-7%	x	7%
Cn1cccc1/C=N\NC(=O)C1COc2ccccc2O1 (stereo not given)	31%	-16%	41%	-6%	x	u
SMILES	GLS inhibitor	G9a inh	HP1b chromo inh	JMJD2A Tudor	L3MBTL1 inh	BAZ2B block
Cc1ccc(/C=N\NC(=O)c2cncc(Br)c2)o1	-2%	50µM*	29%	-14%	14%	-4%
Cc1cc(=O)n(CCO)c(O)c1C#N	19%	u	1%	u	x	u
CCCCCCSC1=C(C#N)C(=O)NC2(CCCCC2)S1	32%	13µM*	u	56µM*	-13%	u
CC(C)(C)c1cc(NCCCn2ccnc2)n2ncc(-c3ccccc3)c2n1	-2%	u	10%	u	-9%	56µM*
CCOC(=O)c1cc2c(=O)n3ccccc3nc2n(Cc2ccco2)c1=NC(=O)c1c(F)cccc1Cl	17%	9%[59 µM]	28%	-13%	x	-17%
CCOC(=O)c1[nH]c(C)c(CCC(=O)N2CCN(c3cccc(C)c3C)CC2)c1C	-2%	u	13%[57 µM]	u	x	u
Cc1ccc(S(=O)(=O)N2CCN(C3CCC(c4ccccc4)CC3)CC2)cc1 (stereo not given)	x	-6%	x	x	-1%	9%
Cc1cccc(NS(=O)(=O)c2ccc3[nH]c(=O)ccc3c2)c1C	-1%	-27%[59 µM]	26%	-7%	x	-3%
COc1ccc(N2CCN(C(=O)c3cccn3-c3nnc(N4CCCC4)s3)CC2)cc1	6%	u	24%	-19%	x	u
CC(=O)N1CCN(CC(=O)Nc2ccc(Cl)c(S(=O)(=O)N(C)C)c2)CC1	10%	13%[59 µM]	34%	-22%	4%	-1%
CCN(CC(=O)Nc1ccc(OC)cc1)C(=O)c1cc(-c2cccs2)nn1-c1ccccc1	0%	u	16%	-14%	-10%	-31%
N#Cc1ccc(CSc2nc3c(c(=O)[nH]2)CCC3)cc1	-1%	u	41%	-12%	x	3%
CSC1=NC=C(C#N)C2=NC(c3ccc(Cl)cc3)NN12 (stereo not given)	13µM*	x	x	x	x	x
COC(C(=O)N/N=C(\C)c1ccc(O)cc1)c1ccccc1 (stereo not given)	21%	9%[59 µM]	58%	-5%	6%	5%
CCc1ccc(C2C(C(=O)Nc3ccc(Cl)cc3)=C(C)Nc3ncnn32)cc1 (stereo not given)	22%	1%[59 µM]	23%	-16%	x	-13%
O=C(O)C1CCCCC1C(=O)Nc1ccc2c(c1)OCCO2 (stereo not given)	6%	2.5µM*	16%	-15%	8%	-1%
COc1ccccc1NC(=O)c1oc2ccccc2c1NC(=O)Cc1ccccc1	-7%	-35%[59 µM]	35%	-15%	x	-2%
Cc1cc(C(=O)COC(=O)c2ccc(O)cc2)c(C)n1Cc1ccco1	-6%	u	u	u	-17%	50µM*
COc1ccc(N2CCN(C(=O)Cc3nn(C)c(=O)c4ccccc34)CC2)cc1	40%	35µM*	10%	-10%[57.1 µM]	-1%	12%

Compound activity (PubChem BioAssay)
